Screening data from PubChem BioAssay.
Hits are enriched below; roughly 2.3% of the tested compounds scored in any of these assays.
SIRT5 inh – SIRT5 desuccinylase inhibitors, primary screen, biochemical, fluorescence imaging, single point, set 5; NAD-dependent protein deacylase sirtuin-5, mitochondrial (Homo sapiens), Q9NXA8; Purified SirT5, succinyl-peptide AMC, trypsin-coupled fluorescence; inhibition, % at 15 µM; actives 1.1% (n = 330,000); in the data active = inhibition above about 15%; inconclusive = no clear call, values can overlap the other calls
Target sequence (Q9NXA8 whole entry, looked up): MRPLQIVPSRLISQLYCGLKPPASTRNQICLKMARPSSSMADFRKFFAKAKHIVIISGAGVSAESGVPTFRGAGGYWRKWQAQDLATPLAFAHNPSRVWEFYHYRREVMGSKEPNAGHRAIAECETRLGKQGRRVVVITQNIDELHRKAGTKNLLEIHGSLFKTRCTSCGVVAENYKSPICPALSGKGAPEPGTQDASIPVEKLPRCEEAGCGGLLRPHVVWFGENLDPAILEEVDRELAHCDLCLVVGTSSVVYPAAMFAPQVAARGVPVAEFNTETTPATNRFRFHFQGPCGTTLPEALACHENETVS
Rtt109 Vps75 – inhibitors of C. albicans Rtt109/Vps75 HAT, primary screen, biochemical, ThioGlo CoA-SH fluorescence, plate reader; purified Rtt109/Vps75, 4 h; Histone acetyltransferase RTT109 (Candida albicans (strain SC5314 / ATCC MYA-2876)), …; inhibition, % at 34.9 µM; actives 0.16% (n = 330,000);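 active = inhibition of at least 50% in every replicate; inconclusive = best replicate reaches 50% inhibition but some replicates fall short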
DENV2 CPE – inhibitors of DENV2 cytopathic effect, primary screen, cell-based, plate reader, single concentration; CPE inhibition, % at 9.99 µM; actives 1.7% (n = 350,000); DENV2-infected cells, cytopathic effect rescue; in the data active = CPE inhibition above about 20%, passing the limit was not always enough; inconclusive = no clear call, values can overlap the other calls; tested in BHK-21 cells;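 note: 0% = median of neutral control wells and 100% = median of positive control wells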
ERp5 inh – inhibitors of ERp5-driven insulin aggregation, primary screen, biochemical, turbidity, absorbance 650 nm, single point | 90 min | inhibition, % at 9.99 µM | actives 0.05% (n = 350,000) | AID 651711, 2012;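 active = mean replicate inhibition above about 25%, with every replicate also reaching it, limit read from the data, passing the limit was not always enough; inconclusive = only one of those two criteria met; inactive = neither criterion met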
PDI turbidity – inhibitors of human PDI, primary screen, biochemical, turbidity, single point, plate reader. inhibition, % at 10 µM. actives 0.052% (n = 350,000). PDI insulin aggregation turbidity, A650, 90 min;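 active = mean inhibition across replicates of 30% or more, whatever share of single replicates reach that level; inconclusive = mean inhibition below 30% while every single replicate reaches 30%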
Active calls of the source: *; ! = not confirmed by another sample.

For COCC(=O)N(C)C[C@@H]1Oc2cc(C#C[C@H](C)O)ccc2S(=O)(=O)N([C@H](C)CO)C[C@@H]1C the results were SIRT5 inh -6, DENV2 CPE 1 and ERp5 inh -3.
`CC(=O)Nc1cc(-c2cccc(NS(C)(=O)=O)c2)cn2c(-c3cccc(C(C)=O)c3)cnc12` gave SIRT5 inh -7, DENV2 CPE 33*, ERp5 inh 2 and PDI turbidity -1.
`COc1ccc(C2c3ccc4ccccc4c3Oc3ncn(Cc4ccco4)c(=N)c32)cc1OC` (stereo not given) gave Rtt109 Vps75 6 and PDI turbidity -13.
O=C(C[C@@H]1C=C[C@@H](NC(=O)c2ccc3c(c2)OCO3)[C@H](CO)O1)NCc1ccc(Oc2ccccc2)cc1 was read as SIRT5 inh 7, DENV2 CPE -9 and ERp5 inh -3.
`CCc1ccccc1NC(=O)C1CCN(C(=O)c2ccc([N+](=O)[O-])cc2)CC1` gave SIRT5 inh 1, Rtt109 Vps75 58*, DENV2 CPE 13, ERp5 inh -1 and PDI turbidity -9.
CN(C)CC(=O)Nc1ccc2c(c1)[C@H]1C[C@@H](CC(=O)NCc3ccccc3)O[C@H](CO)[C@H]1O2 was read as SIRT5 inh 9, DENV2 CPE 21* and ERp5 inh 0.
For Cc1cccc(S(=O)(=O)N(C)C[C@H]2OCc3cn(nn3)CCCC(=O)N([C@@H](C)CO)C[C@@H]2C)c1 the results were SIRT5 inh -2, DENV2 CPE 47*!, ERp5 inh 3 and PDI turbidity -9.
O=C(C[C@@H]1CC[C@H]2[C@@H](COC[C@@H](O)CN2Cc2nccs2)O1)NCc1ccccc1 was read as SIRT5 inh -2, DENV2 CPE -5 and ERp5 inh -1.
`COc1ccc(NC(=O)N(C)C[C@H]2OCCCC[C@@H](C)Oc3ccc(NC(=O)CCC(F)(F)F)cc3C(=O)N([C@@H](C)CO)C[C@H]2C)cc1` gave SIRT5 inh 2, DENV2 CPE 21* and ERp5 inh 6.
`C[C@@H]1CN([C@H](C)CO)C(=O)c2cccc(NS(=O)(=O)c3cccs3)c2O[C@H]1CN(C)Cc1ccc(Cl)c(Cl)c1` gave SIRT5 inh 0, DENV2 CPE 41* and ERp5 inh -3.
For CC(=O)c1cccc(NC(=O)c2noc3c2CCc2ccccc2-3)c1 the results were SIRT5 inh -2, Rtt109 Vps75 -4, DENV2 CPE 22*, ERp5 inh 5 and PDI turbidity 0.
`CCN(c1ccc(OC)cc1)S(=O)(=O)c1nnc(NC(=O)COc2ccc(F)cc2)s1` gave SIRT5 inh 0, Rtt109 Vps75 -21, DENV2 CPE inconclusive, ERp5 inh 2 and PDI turbidity 7.
COc1ccccc1-c1ccc([C@@H]2[C@H](CO)N(C(C)=O)C23CN(C(C)=O)C3)cc1 was read as SIRT5 inh -1, DENV2 CPE 28* and ERp5 inh -3.
For C[C@H](O)C#Cc1cnc2c(c1)C(=O)N([C@@H](C)CO)C[C@@H](C)[C@H](CN(C)Cc1ccccn1)O2 the results were SIRT5 inh 2, DENV2 CPE 4 and ERp5 inh 4.
`C[C@H](CO)N1C[C@H](C)[C@H](CN(C)Cc2ccc(C(=O)O)cc2)Oc2c(cccc2N(C)C)C1=O` gave SIRT5 inh -1, DENV2 CPE -6 and ERp5 inh 1.
`CN1[C@@H]2c3ccc(C4=CCCC4)c(=O)n3C[C@@H]2[C@@H](CO)[C@@H]1C(=O)NCc1ccccc1F` gave SIRT5 inh 0, DENV2 CPE 50* and ERp5 inh -2.
`CCC(=O)N(C)C[C@H]1Oc2cc(C#CCN(C)C)ccc2S(=O)(=O)N([C@H](C)CO)C[C@@H]1C` gave SIRT5 inh 5, DENV2 CPE 2 and ERp5 inh 4.
For CNC[C@H]1Oc2ccc(NC(=O)Nc3ccc4c(c3)OCO4)cc2CC(=O)N([C@@H](C)CO)C[C@H]1C the results were SIRT5 inh -1 and ERp5 inh -3.
O=c1ccc(S(=O)(=O)N2CCCC2)cn1Cc1nc(-c2ccc(F)cc2)no1 was read as SIRT5 inh -4, Rtt109 Vps75 -4, DENV2 CPE 9, ERp5 inh -6 and PDI turbidity 0.
Screening C[C@H](NC(=O)[C@@H]1[C@@H](CO)[C@@H]2Cn3c(cccc3=O)[C@@H]2N1CC1CCCCC1)c1ccccc1 returned SIRT5 inh -2, DENV2 CPE 2 and ERp5 inh 5.
Screening CN=C(Nc1cc(C)nn1-c1ccccc1)c1ccccc1F returned SIRT5 inh 16*, Rtt109 Vps75 -14, DENV2 CPE -1, ERp5 inh 3 and PDI turbidity 17.
For C[C@@H]1CN([C@@H](C)CO)C(=O)c2cc(-c3ccccc3)cnc2O[C@@H]1CN(C)C(=O)c1cccnc1 the results were SIRT5 inh -1, DENV2 CPE -9 and ERp5 inh 11.
O=C(Cn1ccc(NC(=O)OCc2ccccc2)nc1=O)NCCCN1CCCC1=O was read as Rtt109 Vps75 1, DENV2 CPE 114*, ERp5 inh -4 and PDI turbidity 9.
Screening C#CCOCCOCCOCCNc1nc(N2CCN(C(=O)C(Cc3cc4ccccc4[nH]3)n3cc(C(N)C(C)CC)nn3)CC2)nc(N2CCN(C(=O)C(Cc3cc4ccccc4[nH]3)n3cc(C(N)C(C)CC)nn3)CC2)n1 (stereo not given) returned Rtt109 Vps75 9 and PDI turbidity 55*.
`COc1ccccc1-c1ccc2c(c1)O[C@@H](CN(C)S(=O)(=O)c1ccc(F)cc1)[C@@H](C)CN([C@H](C)CO)S2(=O)=O` gave SIRT5 inh 20*, DENV2 CPE 3 and ERp5 inh 3.
`C[C@H](NC(=O)[C@H]1[C@H](CO)[C@H]2Cn3c(cccc3=O)[C@H]2N1Cc1cccnc1)c1ccccc1` gave SIRT5 inh 2, DENV2 CPE -6 and ERp5 inh -4.
For Nc1ncnc2c1ncn2[C@@H]1O[C@H](C(=O)N[C@@H](CCc2ccccc2)C(=O)N2CCN(C(=O)C(F)(F)F)CC2)[C@@H](O)[C@H]1O the results were SIRT5 inh 2, DENV2 CPE -7 and ERp5 inh -2.
For C[C@@H]1CCCCO[C@@H](CN(C)CC2CC2)[C@@H](C)CN([C@H](C)CO)C(=O)c2cc(NS(=O)(=O)c3ccc(Cl)cc3)ccc2O1 the results were SIRT5 inh -1, DENV2 CPE 48* and ERp5 inh 3.
CO[C@H]1CN(C)C(=O)c2cc(NS(=O)(=O)c3ccc(Oc4ccccc4)cc3)ccc2OC[C@H](C)NC[C@H]1C was read as SIRT5 inh 28*, DENV2 CPE 4 and ERp5 inh -4.
C[C@@H]1CN([C@@H](C)CO)C(=O)c2cc(NS(=O)(=O)c3ccc(Cl)cc3)ccc2O[C@@H](C)CCCCO[C@H]1CN(C)CC1CC1 was read as SIRT5 inh 2, DENV2 CPE 84* and ERp5 inh 1.
Screening C[C@@H]1CCCCO[C@H](CN(C)Cc2ccccc2)[C@H](C)CN([C@@H](C)CO)C(=O)c2cc(NC(=O)c3ccccc3)ccc2O1 returned DENV2 CPE 27*.
